Experiment [1] addresses Luciferin 4-monooxygenase (Photinus pyralis) (UniProt P08659). Description: qHTS assay to identify small molecule inhibitors of firefly luciferase (AID 1224835). Further: nearly all actives have a fitted effect of over 25% in size. Put shortly:
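Biochemical qHTS: compounds run as interplate titrations against purified firefly enzyme, with D-luciferin and ATP each at its KM concentration. Light output recorded by CCD imaging.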
On the technique in general: In qHTS, concentration-response curves come from the screen itself.

Experiment [2] is described as follows: qHTS assay to identify small molecule agonists of the constitutive androstane receptor (CAR) signaling pathway - cell viability counter screen (AID 1224836). Further: nearly all actives have a fitted effect of over 45% in size. In a few lines: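 Using CellTiter-Fluor, viability of HepG2 cells harbouring hCAR and CYP2B6-2.2kb was measured following 23 h incubation with a 15-concentration compound series plus PK11195 (0.75 uM final).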

A short description of experiment [3]: qHTS assay to identify small molecule antagonists of the constitutive androstane receptor (CAR) signaling pathway - cell viability counter screen (AID 1224837). Further: nearly all actives have a fitted effect of over 45% in size. In a few lines: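 Fluorescence from CellTiter-Fluor served as the viability signal. Human hepatoma HepG2 cells stably bearing hCAR and CYP2B6-2.2kb received compound plus CITCO (50 nM final) for 23 hr.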

Experiment [4] deals with Nuclear receptor subfamily 1 group I member 3 (Homo sapiens) (UniProt Q14994). The experiment can be described thus: qHTS assay to identify small molecule antagonists of the constitutive androstane receptor (CAR) signaling pathway (AID 1224838).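 Further: HepG2 cells stably expressing hCAR with CYP2B6 luciferase reporter stimulated by CITCO; nearly all actives have a fitted effect of over 40% in size.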 In a few lines: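 Quantitative HTS in double-stable HepG2-CYP2B6-hCAR cells. After 4 h plating, cells get compound (15 concentrations) and CITCO at 50 nM final, incubate 24 h at 37 C, then ONE-Glo luminescence is read.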
Chain of Nuclear receptor subfamily 1 group I member 3 (Homo sapiens) (Q14994 whole entry, looked up): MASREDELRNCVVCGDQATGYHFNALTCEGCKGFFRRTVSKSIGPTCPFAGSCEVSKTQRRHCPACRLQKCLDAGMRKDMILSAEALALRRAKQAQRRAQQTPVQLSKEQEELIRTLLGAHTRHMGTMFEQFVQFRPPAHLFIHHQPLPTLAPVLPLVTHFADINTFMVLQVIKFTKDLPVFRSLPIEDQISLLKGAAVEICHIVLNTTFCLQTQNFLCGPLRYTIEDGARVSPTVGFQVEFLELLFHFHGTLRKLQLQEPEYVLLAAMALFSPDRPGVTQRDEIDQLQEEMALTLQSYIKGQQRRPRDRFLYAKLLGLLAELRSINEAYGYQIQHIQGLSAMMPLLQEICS

The target is the same in experiment [5]. Description: qHTS assay to identify small molecule agonists of the constitutive androstane receptor (CAR) signaling pathway (AID 1224839).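 Further: HepG2 cells stably carrying human CAR and a CYP2B6 luciferase reporter; nearly all actives have a fitted effect of over 15% in size.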 Put shortly:
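Double-stable HepG2 cells (hCAR, CYP2B6-2.2kb) seeded 4 h before compound addition. Exposure 24 h with 0.75 uM PK11195 final. Luciferase detected by ONE-Glo.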

Experiment [6] in a line: qHTS assay to identify small molecule antagonists of the estrogen related receptor signaling pathway with the pleiotropic PPARgamma coactivator (PGC) from Tox21 10K library - cell viability counter screen (AID 1224840; active means well fitted cell-killing curve with a large enough effect in the repeat runs, not every such curve was filed as active; further: nearly all actives have a fitted effect of over 40% in size). In a few lines:
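Compounds in DMSO, alongside positive and negative controls, were pinned onto PGC/ERR cells (2,000 per well). Exposure lasted 17.5 hours at 37 C, followed by a 30-minute CellTiter-Fluor incubation and fluorescence reading.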

The nature of experiment [7]: qHTS assay to identify small molecule antagonists of the estrogen related receptor signaling pathway with the pleiotropic PPARgamma coactivator (PGC) from Tox21 10K library (AID 1224841; call rule not given here; further: actives are mostly falling curves and most rising ones were filed inactive; nearly all actives have a fitted effect of over 50% in size; further: potency means the concentration at half of the fitted maximal effect). Put shortly: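 Compound exposure ran 18 hours at 37 C in PGC/ERR cells (2,000/well) that had first rested 6 hours in a 37 C/5% CO2 incubator. Luciferase activity was then detected with One-Glo after a 30-minute room-temperature step.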

Experiment [8] in a line: qHTS assay to identify small molecule agonists of the estrogen related receptor signaling pathway with the pleiotropic PPARgamma coactivator (PGC) from Tox21 10K library (AID 1224842). Further: nearly all actives have a fitted effect of over 15% in size. In a few lines:
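PGC/ERR reporter cell line, 2,000 cells per well, incubated 6 h at 37 C before 23 nL compound in DMSO was added. After 18 h at 37 C, One-Glo luminescence read following 30 min at room temperature.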

For experiment [9], the target named is Thyrotropin receptor (Homo sapiens) (UniProt P16473). The experiment can be described thus: qHTS assay to identify small molecule agonists of the thyroid stimulating hormone receptor (TSHR) signaling pathway (AID 1224843; calls by dose curve; further: nearly all actives have a fitted effect of over 45% in size; further: potency means the concentration at half of the fitted maximal effect). In a few lines: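 TSHR-HEK293 cells in agonist mode, 30 min room-temperature step, then cAMP measured by competitive HTRF (cAMP-d2 with anti-cAMP cryptate) after 1 h at room temperature. Tested at 15 concentrations in triplicate.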
Chain of Thyrotropin receptor (Homo sapiens) (P16473 whole entry, looked up): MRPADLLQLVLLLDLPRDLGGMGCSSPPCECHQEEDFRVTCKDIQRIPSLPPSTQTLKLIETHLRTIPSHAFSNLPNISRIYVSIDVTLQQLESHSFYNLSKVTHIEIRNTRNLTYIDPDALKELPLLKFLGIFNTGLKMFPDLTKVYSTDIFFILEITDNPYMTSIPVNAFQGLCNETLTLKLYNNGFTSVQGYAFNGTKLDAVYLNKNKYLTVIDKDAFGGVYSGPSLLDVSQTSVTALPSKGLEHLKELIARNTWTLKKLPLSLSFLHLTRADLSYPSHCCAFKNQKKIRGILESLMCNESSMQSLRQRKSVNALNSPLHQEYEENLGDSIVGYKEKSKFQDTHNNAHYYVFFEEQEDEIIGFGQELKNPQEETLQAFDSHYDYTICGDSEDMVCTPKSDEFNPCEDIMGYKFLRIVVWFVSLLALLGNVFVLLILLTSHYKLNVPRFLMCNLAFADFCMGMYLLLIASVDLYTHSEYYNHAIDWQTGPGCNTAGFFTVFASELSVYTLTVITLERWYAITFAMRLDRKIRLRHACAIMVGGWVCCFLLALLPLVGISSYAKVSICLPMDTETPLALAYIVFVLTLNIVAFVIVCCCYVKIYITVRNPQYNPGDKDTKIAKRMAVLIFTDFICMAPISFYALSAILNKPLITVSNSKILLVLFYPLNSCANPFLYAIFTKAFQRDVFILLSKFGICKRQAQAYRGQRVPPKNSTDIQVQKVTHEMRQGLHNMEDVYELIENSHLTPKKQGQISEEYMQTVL

Experiment [10] can be described thus: qHTS assay to identify small molecule agonists of the hypoxia (HIF-1) signaling pathway - cell viability counter screen (AID 1224844; calls by dose curve; further: nearly all actives have a fitted effect of over 50% in size). Put shortly: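 Luminescent ATP content (CellTiter-Glo, 30 min, room temperature) served as the viability measure in HRE-bla ME-180 cells exposed to compounds for 17 hrs in low-serum medium (0.5% dialyzed FBS).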
A short description of experiment [11]: qHTS assay to identify small molecule agonists of H2AX (AID 1224845; active means well fitted activation curve with a large enough effect in the signal ratio in the repeat runs, not every such curve was filed as active; the % refers to the signal ratio). Put shortly:
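Wild-type CHO-K1 cells, plated overnight, exposed 3hr at 37C to 15 concentrations (0.76% DMSO final). Lysed, then HTRF anti-pH2AX (S139) cryptate and anti-H2AX-d2 antibodies, 24 hr room temperature; 665/620 nm emission read.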

The nature of experiment [12]: qHTS assay to identify small molecule agonists of the estrogen related receptor (ERR) signaling pathway from Tox21 library (AID 1224849; calls by dose curve; further: nearly all actives have a fitted effect of over 15% in size). To be noted: ERR reporter cell line, ONE-Glo luciferase, 18 h; at 92.4 µM (top of the series) unless noted. Put shortly:
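We plated ERR reporter cells, waited 6 h, added compounds in DMSO by pin tool and incubated them 18 h at 37 C. ONE-Glo was then added and luminescence read after 30 min.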

Experiment [13] can be described thus: qHTS RealTime-Glo MT Cell Viability Assay in HepG2 cells - 24 hour (AID 1224867). Further: nearly all actives have a fitted effect of over 50% in size. In a few lines: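 Tox21 10K library screened in qHTS format on HepG2 cells carrying RealTime-Glo reagents. Compounds were added after a 5 h preincubation, and the luminescent signal from continuous culture was measured repeatedly during 40 h treatment.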
The nature of experiment [14]: qHTS RealTime-Glo MT Cell Viability Assay in HEK293 cells - 32 hour (AID 1224868). Further: nearly all actives have a fitted effect of over 50% in size. Further: potency means the concentration at half of the fitted maximal effect. Put shortly: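 Luminescence generated by NanoLuc from substrate produced by living HEK293 cells served as the viability signal. Each value reflects the reading at its stated time point during continuous 40 h compound exposure at 37 C.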
The nature of experiment [15]: A CellTox Green Cytotoxicity Assay to monitor cytotoxicity in HEK293 cells - 0 hour (AID 1224869). Further: nearly all actives have a fitted effect of over 50% in size. In a few lines:
(§1)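 Each value comes from one timepoint of a single continuous run in which HEK293 cells with CellTox Green were exposed to compound for up to 40 h at 37 C, dye fluorescence rising with cell death.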

The nature of experiment [16]: qHTS RealTime-Glo MT Cell Viability Assay in HepG2 cells - 40 hour (AID 1224870). Further: nearly all actives have a fitted effect of over 50% in size. Put shortly:
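HepG2 cells (600/well) mixed with RealTime-Glo MT reagent, settled 5 h at 37 C/5% CO2 before compound addition. Nonlytic NanoLuc luminescence from viable-cell prosubstrate reduction read repeatedly during 40 h treatment at 37 C.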

Experiment [17] is described as follows: A CellTox Green Cytotoxicity Assay to monitor cytotoxicity in HEK293 cells - 40 hour (AID 1224871). Further: nearly all actives have a fitted effect of over 45% in size. Further: potency means the concentration at half of the fitted maximal effect. In a few lines: as §1
Experiment [18] is described as follows: qHTS assay to identify small molecule agonists of the hypoxia (HIF-1) signaling pathway (AID 1224846; active means well fitted activation curve with a large enough effect in the signal ratio in the repeat runs, not every such curve was filed as active; the % refers to the signal ratio). In a few lines: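 Measured by blue/green FRET after loading CCF4-AM: beta-lactamase expressed from a hypoxia response element in ME-180 cells. Test agents were delivered in DMSO and left 17 hrs; cells had been plated 5 hrs earlier in low-serum (0.5% dialyzed FBS) medium.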

The nature of experiment [19]: qHTS assay to identify small molecule agonists of H2AX - cell viability counter screen (AID 1224847; calls by dose curve; further: top concentration of the series differs between compounds; nearly all actives have a fitted effect of over 30% in size). In a few lines:
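Quantitative HTS viability measurement: CHO-K1 wild-type cells in serum (10% FBS) medium, short 3 hr drug exposure at 37C with 0.76% DMSO, CellTiter-Glo luminescent detection.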

Experiment [20] can be described thus: qHTS assay to identify small molecule antagonists of the estrogen related receptor (ERR) signaling pathway from Tox21 library (AID 1224848). Further: nearly all actives have a fitted effect of over 50% in size. In a few lines:
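ERR reporter cell line (from NTP) seeded 2,000 cells/well, rested 6 h at 37 C/5% CO2, then pin-dosed with compounds in DMSO. After 18 h at 37 C, ONE-Glo added; luminescence read after 30 min at room temperature.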

SMILES strings stand for the structures. Unmarked numbers belong to inactive results. Results filed as inconclusive are left out. Calls of active or inactive are those of the source. Unless noted, the call rests on the fitted dose curve; in most records, active means well fitted curve in the direction sought with a large enough effect in the repeat runs; inconclusive means weak or mixed curves; inactive means no such curve, though single readings can be large; an effect the other way counts as inactive or inconclusive.
On the % scale 0 is the no-effect control and ±100 the full control effect.

Chain of Luciferin 4-monooxygenase (Photinus pyralis) (P08659 whole entry, looked up): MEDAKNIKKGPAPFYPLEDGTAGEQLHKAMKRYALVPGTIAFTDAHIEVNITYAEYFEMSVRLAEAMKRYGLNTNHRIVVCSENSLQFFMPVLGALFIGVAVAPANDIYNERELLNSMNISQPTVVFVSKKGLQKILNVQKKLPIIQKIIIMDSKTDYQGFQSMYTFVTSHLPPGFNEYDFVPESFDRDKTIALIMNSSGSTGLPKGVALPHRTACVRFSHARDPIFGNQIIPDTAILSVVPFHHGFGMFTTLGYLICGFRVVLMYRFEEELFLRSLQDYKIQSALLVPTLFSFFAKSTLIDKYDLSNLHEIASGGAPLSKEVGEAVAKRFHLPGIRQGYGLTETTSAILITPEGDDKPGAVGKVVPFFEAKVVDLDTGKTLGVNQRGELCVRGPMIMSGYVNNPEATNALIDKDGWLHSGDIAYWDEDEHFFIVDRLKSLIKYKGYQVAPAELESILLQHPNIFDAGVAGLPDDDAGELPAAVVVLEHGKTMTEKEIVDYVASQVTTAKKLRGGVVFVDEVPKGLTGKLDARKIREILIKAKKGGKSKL

Take `CCCN(CCc1cccs1)[C@H]1CCc2c(O)cccc2C1`: the Potency entry in experiment [1], in [2], in experiment [3], in experiment [4], in experiment [5] and in experiment [6] was “inactive” throughout. The Potency result in experiment [7], in experiment [8], in [10], in [11], in experiment [13] and in [15] was “inactive” each time. Besides, the Potency entry in experiment [16] is “inactive”. Besides, the Potency is 29.8 µM (active) in [9], 19 µM (active) in experiment [14] and 23.9 µM (active) in experiment [17]. In experiment [12], the activity change, positive = activation was -19.8% [at 42.5 µM].

As for `CCO[Si](C)(C)OCC`, the Potency result in experiment [1], in experiment [2], in experiment [3], in experiment [4], in [5] and in experiment [6] was “inactive” throughout. Moreover, the Potency result in experiment [8], in [9], in experiment [10], in [11], in [19] and in experiment [20] was “inactive” in each case. The Potency entry in [13], in experiment [14], in experiment [15], in experiment [16] and in experiment [17] was “inactive” throughout. The Potency in [7] is 24.3 µM (active). For the same compound, in experiment [18], the result was inactive. In addition, in experiment [12], the activity change, positive = activation was -0.643%.

Consider `NCCCCCCNCCCCCCN`, for which the Potency entry in experiment [1], in [2], in [3], in experiment [4], in experiment [5] and in [6] was “inactive” each time. Also, the Potency result in experiment [7], in experiment [8], in experiment [10], in [11], in experiment [19] and in experiment [20] was “inactive” throughout. The Potency result in experiment [13], in experiment [14] and in [17] was “inactive” each time. Further, the compound was classed as inactive in experiment [18]. The activity change, positive = activation in [12] is -13.7%.

For `CCOC(/C=C(\C)CCC=C(C)C)OCC`, the Potency result in experiment [1], in experiment [2], in [3], in experiment [4], in experiment [5] and in [6] was “inactive” in each case. Further, the Potency entry in [7], in experiment [8], in experiment [9], in experiment [10], in experiment [11] and in [19] was “inactive” throughout. For the same compound, the Potency entry in experiment [20], in experiment [13], in [14], in [15] and in experiment [16] was “inactive” in each case. Further, the compound was classed as inactive in experiment [18]. In addition, the activity change, positive = activation in [12] is 4.73%.

Take `c1cc[nH]c1`: the Potency entry in experiment [1], in experiment [2], in experiment [3], in [4], in [5] and in experiment [6] was “inactive” throughout. The Potency entry in [7], in [8], in [9], in experiment [10], in experiment [11] and in [19] was “inactive” throughout. For the same compound, the Potency result in [20], in experiment [13], in experiment [14], in [15], in [16] and in experiment [17] was “inactive” each time. For the same compound, the outcome in experiment [18] was inactive. In experiment [12], the activity change, positive = activation is -5.69%.

The values are drawn from PubChem BioAssay (Tox21).
